The list is not random: actives were taken first. Their share in the collection is about 18%.
CtBP-E1A blk = blocks the CtBP interaction with E1A; AlphaScreen GST-E1A/His-CtBP binding, 1536-well; hits give low values; activity change, % (no concentration beside the values); actives 0.49% (n = 340,000); in the data active means activity change below about -65%; inconclusive means mostly about -30% to -63%
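In 5 uL wells, 23 nL compound meets equimolar GST-E1A and His-CtBP (5X stock 125 nM each) for 2 h, 37 °C. Beads (5X, 50 ug/mL) then 1 h, 37 °C, dark.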
Six1-Eya2 blk = Six1/Eya2 interaction inhibition. Q15475+O00167. AlphaScreen GST-Six1/His-Eya2 binding, biochemical; hits give low values. activity change, % (no concentration beside the values). actives 0.56% (n = 360,000). AID 651725; in the data active means activity change below about -65%; inconclusive means mostly about -30% to -63%
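Homogeneous AlphaScreen proximity assay pairing GST-Six1 with His-tagged Eya2 (added as 5X mix: 250 nM and 500 nM) in 50 mM Tris pH 8.0, 300 mM NaCl, 1 mM TCEP. Glutathione donor and nickel acceptor beads; 1 h, 37 °C, dark.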
TDP1 inh = TDP1 (human) enzyme inhibition. Potency, µM (doses to about 130 µM), without a hit: top-dose activity change, negative = inhibition, usual class: inhibitors. recombinant TDP1, AlphaScreen DNA substrate cleavage. AID 485290. Q9NUW8. actives 0.28% (n = 350,000); further: potency means the concentration at half of the fitted maximal effect; nearly all actives have a fitted effect of over 40% in size
Target sequence (Q9NUW8 whole entry, looked up): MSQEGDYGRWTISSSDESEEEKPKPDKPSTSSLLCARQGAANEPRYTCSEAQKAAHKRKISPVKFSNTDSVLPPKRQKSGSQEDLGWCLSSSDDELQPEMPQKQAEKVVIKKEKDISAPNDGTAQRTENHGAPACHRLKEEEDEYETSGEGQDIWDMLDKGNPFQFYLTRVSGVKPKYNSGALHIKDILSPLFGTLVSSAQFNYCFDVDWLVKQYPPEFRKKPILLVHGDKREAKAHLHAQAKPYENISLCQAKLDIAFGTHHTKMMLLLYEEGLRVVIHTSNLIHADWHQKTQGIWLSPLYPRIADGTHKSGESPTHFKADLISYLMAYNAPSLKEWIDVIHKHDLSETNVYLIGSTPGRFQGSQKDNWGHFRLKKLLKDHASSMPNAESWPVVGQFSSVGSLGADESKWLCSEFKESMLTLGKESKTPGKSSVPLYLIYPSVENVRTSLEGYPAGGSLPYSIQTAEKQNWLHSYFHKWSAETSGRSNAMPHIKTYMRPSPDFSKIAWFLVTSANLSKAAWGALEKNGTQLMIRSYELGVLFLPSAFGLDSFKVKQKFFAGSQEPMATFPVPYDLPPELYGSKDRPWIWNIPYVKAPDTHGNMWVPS
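Enzyme-compound mixtures sat 15 min at room temperature, followed by a 5 min reaction with 15 nM final substrate and 10 min with AlphaScreen beads. Recombinant human Tdp1 was used at 1 nM final.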
IL1B secr inh = inflammasome signaling inhibition, IL-1 beta readout | THP-1 LPS/ATP IL-1B secretion, AlphaLISA, 16 h; hits give low values | activity change, % at 57.5 µM | actives 4.7% (n = 360,000); in the data active means activity change below about -50%; inconclusive means mostly about -30% to -49%
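THP-1 cells pretreated 1 hr with compounds (up to 57.5 uM final), then stimulated with LPS (250 ng/mL final) plus ATP (1.25 mM final); secreted IL-1B measured by AlphaLISA after 16 hr, decreased signal indicating inhibition.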
DT40 TDP1 no CPT = qHTS for Inhibitors of human tyrosyl-DNA phosphodiesterase 1 (TDP1): qHTS in cells in absence of CPT; DT40 Tdp1-/- hTDP1 cells, no CPT, ATP luminescence, 48 h; Potency, µM (doses to about 46.2 µM), for the others: at the top dose activity change, negative = growth inhibition, hits mostly inhibitors; actives 15% (n = 420,000); further: potency means the concentration at half of the fitted maximal effect; nearly all actives have a fitted effect of over 55% in size
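Stably hTDP1-transfected Tdp1-null chicken DT40 cells were treated with library compounds minus camptothecin and grown for at least 48 hr at 37 °C, after which cellular ATP was quantified by luminescence.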
TDP1 cell CPT = growth inhibition of DT40 Tdp1-/-;hTDP1 cells with camptothecin (screen for TDP1 inhibitors) | actives 12% (n = 420,000) | Potency, µM (series often up to 46.2 µM), inactives show at the highest dose activity change, negative = growth inhibition, hits mostly inhibitors | chicken DT40 Tdp1-/-;hTDP1 cells + 20 nM CPT, ATP luminescence, 48 h; further: potency means the concentration at half of the fitted maximal effect; nearly all actives have a fitted effect of over 55% in size
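Chicken DT40 Tdp1-/- cells stably complemented with human TDP1 were seeded at 400 cells/well in medium containing 20 nM camptothecin, exposed to pin-transferred compounds, and grown at 37 °C for at least 48 hr. Viability was read as ATP luminescence.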
* = called active by the depositor; i = inactive; ? = inconclusive; . = no result given; [ ] = remark or other dose. Unless noted, the call rests on the fitted dose curve; in most records, active means well fitted curve in the direction sought with a large enough effect; inconclusive means small, poorly fitted or top-dose-only effect, or another doubt; inactive means no such curve, though single readings can be large; an effect the other way counts as inactive or inconclusive. On the % scale 0 is the no-effect control and ±100 the full control effect.

SMILES	CtBP-E1A blk	Six1-Eya2 blk	TDP1 inh	IL1B secr inh	DT40 TDP1 no CPT	TDP1 cell CPT
O=P(c1ccccc1)(c1ccccc1)c1cc(Br)cc(Br)c1OCCO	-10	-24	.	-56*	?	-4%
COC(=O)c1ccccc1NC(=O)CCc1c(C)nc2c(c(C)nn2-c2ccccc2)c1C	.	.	3%	.	-8%	2%
COc1ccc(CCNc2oc(-c3ccccc3OC)nc2C#N)cc1OC	-25	?	3%	-11	18µM*	?
CCC1CN(C(=O)N2CCC(C(=O)N3CCN(c4ccccc4F)CC3)CC2)c2ccccc2O1 (stereo not drawn)	.	.	4%	.	16µM*	16µM*
Cc1ccc(C)c(N2CCN(C(=O)c3cc4c(=O)n(Cc5cccs5)ccc4nc3C)CC2)c1	.	.	7%	.	21µM*	23µM*
O=S(=O)(N[C@H]1C[C@@H](NS(=O)(=O)OCC(Cl)(Cl)Cl)C2CCCCC21)OCC(Cl)(Cl)Cl (stereo partly drawn)	0	3	.	3	23µM*	?
CN(CCOc1ccccc1)CC(=O)Nc1ccc(Cl)c(S(=O)(=O)N(C)C)c1	0	-2	5%	-51*	?	8%
CCOC(=O)C1CCCN(S(=O)(=O)c2ccc3c(c2)CCCN3C(C)=O)C1 (stereo not drawn)	.	.	2%	.	18µM*	?
CCNc1nc(NCC)n2c(SC(C(=O)Nc3cc(C)ccc3OC)c3ccccc3)nnc2n1 (stereo not drawn)	-15	-10	8%	-104*	?	?
COc1ccc(/C=N/NC(=O)C(C)n2nnc3ccccc32)cc1OC (stereo not drawn)	-12	-15	3%	1	10%	-6%
CCN(CC(=O)Nc1ccc(C)c(S(=O)(=O)N2CCOCC2)c1)Cc1ccccc1	-23	-1	0%	-2	?	21µM*
Cc1ccc(-c2nc3c(C)cccn3c2Nc2ccccc2C)s1	.	.	10%	.	?	21µM*
Cc1ccc(S(=O)(=O)N2CCOCC2)cc1C(=O)OCC(=O)N1CCc2ccccc2C1	0	-1	-2%	17	23µM*	?
CCC(=O)N1CCc2cc(S(=O)(=O)CCC(=O)NCc3ccc(F)cc3)ccc21	.	.	2%	.	3.3µM*	6.5µM*
O=C(c1noc2c1CCCC2)N1CCCC(N2CCN(c3ccccc3F)CC2)C1 (stereo not drawn)	1	0	5%	0	?	29µM*
COc1ccc(NC(=O)C2(C)CCN2Cc2ccc(OC(C)C)cc2)cc1OC (stereo not drawn)	-3	-5	.	13	?	?
CN(CC(=O)Nc1ccccc1Cl)C(=O)COC(=O)Cc1c(F)cccc1Cl	2	2	0%	-23	12%	-2%
O=C(Cn1ncc2c([nH]c3ccccc32)c1=O)Nc1ccc(F)cc1F	3	31	-3%	23	?	-9%
O=c1[nH]cc(N=Cc2cc([N+](=O)[O-])ccc2O)c(=O)[nH]1	.	.	-7%	.	.	.
NC(=O)c1c(NC(=S)Nc2ccc(F)cc2)sc2c1CCCC2	-2	-1	3%	-9	-27%	2%
CN(CCc1ccccc1)c1cc2c(c3c1ccn3C)C1CCC2C1 (stereo not drawn)	?	?	.	5	?	16µM*
Cc1ccc(Nc2cc(=O)[nH]c(=O)[nH]2)c(C)c1	-3	2	-6%	5	-19%	-28%
Cc1noc(/C=C/c2ccco2)c1S(=O)(=O)N1CCC(C(=O)Nc2ccc(F)c(Cl)c2)CC1	.	.	-7%	.	4.6µM*	5.2µM*
CCc1ccc(OCC(=O)OCC(=O)c2ccc3c(c2)NC(=O)CO3)cc1	-12	-10	6%	6	-23%	-8%
Nc1n[nH]c(N)c1N=Nc1cccc(F)c1	11	-18	4%	-78*	-12%	?
SMILES	CtBP-E1A blk	Six1-Eya2 blk	TDP1 inh	IL1B secr inh	DT40 TDP1 no CPT	TDP1 cell CPT
CCN1C(=O)c2ccccc2Sc2ccc(C(=O)NC(C)C)cc21	-4	9	.	0	0%	1%
COc1ccnc(-n2cccc2C=O)c1C#N	11	6	9%	1	-1%	5%
CCc1nc2ccc(C(=O)N3CCCC(C(N)=O)C3)cn2c1N(C=O)CC (stereo not drawn)	4	7	.	9	9%	0%
Cc1ccc2[nH]c3c(=O)n(CCc4cnc[nH]4)cnc3c2c1	-1	-3	2%	4	-2%	-15%
CC1(C)Cc2c(sc3c2C2=NCCN2C=N3)CS1	0	0	7%	1	16µM*	-26%
Cc1ccc(NC2=Nc3ccccc3CS2)cc1	-2	-4	-1%	12	-3%	1%
CNc1nc(-c2ccc3c(c2)CCN3C(=O)c2ccccc2C)cs1	-1	-17	10%	-10	16µM*	?
CC(C)c1nc(=S)c2ccccc2[nH]1	2	-4	7%	13	18µM*	?
CS(=O)(=O)c1ccc(S(=O)CC(=O)OCc2ccccc2)c([N+](=O)[O-])c1 (stereo not drawn)	1	-12	5%	-163*	0.33µM*	0.23µM*
CCCCn1c(N)c(N(CC(C)C)C(=O)C2CC(=O)N(CCc3ccccc3)C2)c(=O)[nH]c1=O (stereo not drawn)	2	2	2%	i	1%	-7%
O=C(CCCC(=O)N(CC(=O)NC1CCCC1)c1ccc(F)c(Cl)c1)Nc1ccccn1	9	1	0%[0.0935 µM]	20	2%	-6%
O=C(Cc1cccs1)OCC(=O)c1ccco1	9	-4	.	0	-16%	-14%
CC(C)Oc1ccc(C(=O)Nc2nc3c(s2)CC(C(C)(C)C)CC3)cc1 (stereo not drawn)	.	.	3%	.	13µM*	16µM*
COc1ccc(/C=C2\COc3ccccc3C2=O)cc1OC	0	-16	2%	-98*	21µM*	15µM*
COc1cccc(N2C(=O)CC(N3CCC(c4nc5ccccc5[nH]4)CC3)C2=O)c1 (stereo not drawn)	3	-8	13%	11	-2%	-17%
Cc1cccc(-c2cc(NC=O)c3ncc(-c4cccc(C(=O)N(C)C)c4)n3c2)c1	?	-9	.	16	16µM*	?
Cn1cnc2c(N/N=C/c3cccs3)ncnc21	?	?	-1%	-91*	?	?

High-throughput results deposited in PubChem by National Center for Advancing Translational Sciences (NCATS).
